The text below walks through data of the OligoGym collection.
Also: reference of the scale not given here.

For the assay, the target named is NCAPG2. Put plainly: pooled miR-30 sensor sort-seq; sequence = guide strand. The conditions noted are these: shRNA.
With TTCCATATTGTCTTCACCCTGG, the sensor-assay potency score (higher = more potent) was -0.0247.
On to TTGTCGTGGAGACTGTATCTGA, for which the sensor-assay potency score (higher = more potent) is -0.323.
Next, TTGCAAAAACTCTCCAACCAGC: -0.983; AACATCTTTACACACAGTCAGG: -1.69.
